The results in this text go back to ChEMBL document CHEMBL1157539, “Thousands of chemical starting points for antimalarial lead identification” (Nature, 2010).

Broadly, the Inhibition is the drop in the measured response relative to a control, in per cent.

The test system of the experiment is Plasmodium falciparum. The experiment in a line: GSK_TCMDC: Inhibition of Plasmodium falciparum 3D7 in whole red blood cells, using parasite LDH activity as an index of growth. Test compounds present at 2uM. The format is functional.
`COc1cc2nc(Nc3ccc(Oc4ccccc4)cc3)nc(Nc3ccc(Oc4ccccc4)cc3)c2cc1OC` returned an Inhibition of 95%.

Consider `CCN(CC)CCOc1cc2c(cc1Br)-c1cc(Br)c(OCCN(CC)CC)cc1C2=NO.Cl`, for which the Inhibition amounted to 100%.

Compound `Cl.c1ccc(Oc2ccc(Nc3ccnc(Nc4ccc5cn[nH]c5c4)n3)cc2)cc1` showed an Inhibition of 94%.

On to `O=C(NCc1ccc(Cl)cc1)c1ccc(CN2CCCN(CC3CCCCC3)CC2)cc1.O=C(O)C(F)(F)F`, for which the Inhibition worked out at 84%.

For the compound `CN(/N=C/C=C/c1ccc(Cl)cc1)c1nc(NCCc2ccc(O)cc2)nc(N2CCNCC2)n1`, the Inhibition came to 92%.

Compound `O=C(Nc1ccc(C(=O)OCC2CCCCC2)cc1)N[C@@H](Cc1ccc(O)cc1)C(=O)NC1CCN(Cc2ccc(O)cc2)C1.O=C(O)C(F)(F)F` (stereo partly drawn) returned an Inhibition of 91%.

`CC(C)NCc1cccc(-c2ccc(NC(=O)c3ccc(F)cc3)cc2)c1.O=C(O)C(F)(F)F`: the Inhibition is recorded as 92%.

Regarding `O=C(CN1CCN(C(C(=O)Nc2cc(C(F)(F)F)ccc2Cl)c2ccccc2)CC1)NC1CC1` (stereo not drawn), the Inhibition turned out to be 95%.

As for `CN(C)CCOc1ccc(-c2cc(-c3ccnc(N)n3)c(-c3ccc(Cl)c(O)c3)o2)cc1`, the Inhibition came out at 100%.

`CNC(=O)c1cncc(/C=C/c2ccccc2S(N)(=O)=O)c1` displayed an Inhibition of 100%.

The compound `Cc1cccc2nc(-c3ccc(-c4ccc(CN5CCCC(N)C5)cc4)cc3)[nH]c12.O=C(O)C(F)(F)F` (stereo not drawn) came in with an Inhibition of 99%.

In the case of `COc1ccccc1COc1c(C)nc(N)nc1N.Cl`, the Inhibition is 98%.

As to `COCCN1CCC(N(Cc2ccc(-c3ccc(C(F)(F)F)cc3)cc2)C(=O)Cn2c(CCc3cccc(F)c3F)cc(=O)c3c2CCC3)CC1.O=C(O)C(O)C(O)C(=O)O`, the Inhibition is recorded as 85%.
